Results published in the supplement of paper PMC11732987, “Enantioselective OTUD7B fragment discovery through chemoproteomics screening and high-throughput optimisation” (Communications Chemistry, 2025).

Experiments:
Test in all cases: log2 ratio of Biotin-Ahx-Ub-VS probe labelling (fragment/DMSO); higher = less target engagement (more negative = stronger competition), active = hit call of the paper (q ≤ 0.05, log2 ratio ≤ -1)
Conditions in all cases: compound concentration: 200 uM; treatment time: 3 h
[1] = biological target: T1, USP42 (UniProt Q9H9J4)
T1 sequence (whole entry): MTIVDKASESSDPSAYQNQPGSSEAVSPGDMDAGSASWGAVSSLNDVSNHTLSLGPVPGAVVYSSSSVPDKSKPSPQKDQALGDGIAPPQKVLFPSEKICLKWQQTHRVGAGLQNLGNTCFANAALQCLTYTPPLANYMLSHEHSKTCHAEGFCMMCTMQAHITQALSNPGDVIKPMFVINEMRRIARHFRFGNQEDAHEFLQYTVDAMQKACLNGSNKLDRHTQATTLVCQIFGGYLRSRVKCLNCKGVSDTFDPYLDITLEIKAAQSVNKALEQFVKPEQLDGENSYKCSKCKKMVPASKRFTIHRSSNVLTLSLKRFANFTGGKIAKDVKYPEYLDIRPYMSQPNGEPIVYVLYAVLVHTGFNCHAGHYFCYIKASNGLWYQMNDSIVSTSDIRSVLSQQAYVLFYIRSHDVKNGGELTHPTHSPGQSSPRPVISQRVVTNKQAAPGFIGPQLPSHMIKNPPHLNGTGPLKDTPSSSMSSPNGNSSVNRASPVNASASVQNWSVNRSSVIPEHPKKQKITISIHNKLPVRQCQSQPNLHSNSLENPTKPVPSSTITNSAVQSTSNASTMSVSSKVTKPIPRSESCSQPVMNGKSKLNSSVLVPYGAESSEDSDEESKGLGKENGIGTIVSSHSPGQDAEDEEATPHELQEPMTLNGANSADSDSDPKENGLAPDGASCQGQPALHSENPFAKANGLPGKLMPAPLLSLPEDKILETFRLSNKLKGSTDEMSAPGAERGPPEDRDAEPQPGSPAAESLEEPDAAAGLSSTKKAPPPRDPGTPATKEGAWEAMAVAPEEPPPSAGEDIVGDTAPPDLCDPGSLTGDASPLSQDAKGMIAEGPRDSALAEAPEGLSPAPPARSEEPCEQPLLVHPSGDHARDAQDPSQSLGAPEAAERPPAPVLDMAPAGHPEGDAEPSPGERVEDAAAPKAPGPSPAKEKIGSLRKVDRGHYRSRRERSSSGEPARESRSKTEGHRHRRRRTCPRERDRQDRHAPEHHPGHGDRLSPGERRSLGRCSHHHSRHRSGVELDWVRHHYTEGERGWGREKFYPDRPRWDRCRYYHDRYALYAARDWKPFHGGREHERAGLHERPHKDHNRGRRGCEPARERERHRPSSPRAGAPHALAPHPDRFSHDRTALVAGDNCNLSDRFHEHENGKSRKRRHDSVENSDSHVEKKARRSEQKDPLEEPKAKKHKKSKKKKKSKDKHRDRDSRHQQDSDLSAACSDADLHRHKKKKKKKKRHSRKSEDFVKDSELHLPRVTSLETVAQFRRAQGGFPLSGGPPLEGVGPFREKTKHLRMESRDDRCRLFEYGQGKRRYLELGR
Procedure, shortened: (§1)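 HEK293T lysate (495 µg per sample, in Tris/CHAPS/IGEPAL buffer with protease inhibitors) was treated in triplicate with fragment at 200 µM or with DMSO for 3 h. It was then treated with Biotin-Ahx-Ub-VS (0.5 µM final) for 1 h. Labelled DUBs were NeutrAvidin-enriched, digested with LysC and trypsin, and run by diaPASEF LC-MS/MS. Spectronaut label-free quantities were global-median-normalised. Values are average log2 ratios fragment/DMSO by unpaired t-test, using proteins with ≥2 unique peptides.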

[2] = biological target: USP46 (UniProt P62068)
Procedure, shortened: as §1

[3] = biological target: T2, USP47 (UniProt Q96K76)
T2 sequence (whole entry): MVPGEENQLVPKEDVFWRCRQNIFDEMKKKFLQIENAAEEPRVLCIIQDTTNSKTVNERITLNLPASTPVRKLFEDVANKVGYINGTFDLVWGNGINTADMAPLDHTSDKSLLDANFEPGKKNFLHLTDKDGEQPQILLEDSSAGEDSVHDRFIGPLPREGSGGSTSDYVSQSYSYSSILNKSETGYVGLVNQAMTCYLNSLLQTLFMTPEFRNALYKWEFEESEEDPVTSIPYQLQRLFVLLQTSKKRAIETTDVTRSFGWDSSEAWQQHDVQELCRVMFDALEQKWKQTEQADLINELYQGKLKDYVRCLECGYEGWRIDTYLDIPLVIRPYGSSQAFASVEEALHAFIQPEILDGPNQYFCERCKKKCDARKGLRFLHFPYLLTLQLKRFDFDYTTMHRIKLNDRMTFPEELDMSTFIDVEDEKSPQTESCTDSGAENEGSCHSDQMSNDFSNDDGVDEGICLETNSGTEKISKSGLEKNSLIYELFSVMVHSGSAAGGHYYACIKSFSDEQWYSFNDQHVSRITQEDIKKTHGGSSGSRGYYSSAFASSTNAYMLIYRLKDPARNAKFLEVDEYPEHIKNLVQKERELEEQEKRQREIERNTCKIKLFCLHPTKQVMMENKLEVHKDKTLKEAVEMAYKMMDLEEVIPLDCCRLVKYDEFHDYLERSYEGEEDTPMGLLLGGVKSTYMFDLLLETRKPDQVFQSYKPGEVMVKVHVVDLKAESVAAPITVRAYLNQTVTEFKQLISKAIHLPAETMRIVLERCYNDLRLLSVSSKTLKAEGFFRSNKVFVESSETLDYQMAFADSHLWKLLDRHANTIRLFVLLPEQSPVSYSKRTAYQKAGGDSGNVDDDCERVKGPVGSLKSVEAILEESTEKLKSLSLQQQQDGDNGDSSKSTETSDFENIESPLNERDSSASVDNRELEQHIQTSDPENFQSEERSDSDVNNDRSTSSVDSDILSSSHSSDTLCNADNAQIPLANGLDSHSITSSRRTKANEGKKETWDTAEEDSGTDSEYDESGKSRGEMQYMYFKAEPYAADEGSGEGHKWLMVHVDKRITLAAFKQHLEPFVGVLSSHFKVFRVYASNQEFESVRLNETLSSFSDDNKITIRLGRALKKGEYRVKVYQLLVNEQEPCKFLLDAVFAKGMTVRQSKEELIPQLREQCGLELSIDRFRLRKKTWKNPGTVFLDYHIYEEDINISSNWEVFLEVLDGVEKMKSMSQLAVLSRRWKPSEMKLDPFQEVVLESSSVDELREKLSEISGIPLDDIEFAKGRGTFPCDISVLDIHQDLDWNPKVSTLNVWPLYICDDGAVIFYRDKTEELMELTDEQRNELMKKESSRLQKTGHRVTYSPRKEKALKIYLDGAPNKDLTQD
Procedure, shortened: as §1

[4] = biological target: T3, USP48 (UniProt Q86UV5)
T3 sequence (whole entry): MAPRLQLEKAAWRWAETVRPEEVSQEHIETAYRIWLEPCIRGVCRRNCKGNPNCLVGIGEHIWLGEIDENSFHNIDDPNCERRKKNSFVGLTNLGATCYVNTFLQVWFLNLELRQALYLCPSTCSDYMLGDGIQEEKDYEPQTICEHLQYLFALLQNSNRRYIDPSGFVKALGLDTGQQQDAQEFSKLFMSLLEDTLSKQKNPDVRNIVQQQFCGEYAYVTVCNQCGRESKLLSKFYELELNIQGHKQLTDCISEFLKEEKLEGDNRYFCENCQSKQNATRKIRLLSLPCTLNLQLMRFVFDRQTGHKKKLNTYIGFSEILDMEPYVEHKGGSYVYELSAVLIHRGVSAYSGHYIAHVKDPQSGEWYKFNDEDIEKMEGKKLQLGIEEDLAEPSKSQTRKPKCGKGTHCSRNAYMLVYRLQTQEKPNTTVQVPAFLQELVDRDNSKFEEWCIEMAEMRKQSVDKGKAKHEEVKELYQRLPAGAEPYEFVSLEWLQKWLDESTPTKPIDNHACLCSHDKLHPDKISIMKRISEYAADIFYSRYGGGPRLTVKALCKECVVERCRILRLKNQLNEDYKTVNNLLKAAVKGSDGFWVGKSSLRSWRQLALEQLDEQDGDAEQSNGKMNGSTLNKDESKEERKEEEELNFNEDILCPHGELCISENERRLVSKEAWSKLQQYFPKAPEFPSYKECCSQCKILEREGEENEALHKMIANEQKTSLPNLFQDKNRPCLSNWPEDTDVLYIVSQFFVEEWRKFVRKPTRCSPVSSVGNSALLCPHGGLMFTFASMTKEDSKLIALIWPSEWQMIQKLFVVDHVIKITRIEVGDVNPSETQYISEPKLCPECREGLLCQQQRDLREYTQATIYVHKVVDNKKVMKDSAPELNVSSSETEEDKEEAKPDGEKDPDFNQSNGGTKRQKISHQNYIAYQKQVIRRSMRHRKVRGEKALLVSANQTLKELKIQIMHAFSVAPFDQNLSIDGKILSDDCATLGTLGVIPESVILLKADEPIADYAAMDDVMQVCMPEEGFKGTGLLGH
Procedure, shortened: as §1

[5] = biological target: T4, USP5 (UniProt P45974)
T4 sequence (whole entry): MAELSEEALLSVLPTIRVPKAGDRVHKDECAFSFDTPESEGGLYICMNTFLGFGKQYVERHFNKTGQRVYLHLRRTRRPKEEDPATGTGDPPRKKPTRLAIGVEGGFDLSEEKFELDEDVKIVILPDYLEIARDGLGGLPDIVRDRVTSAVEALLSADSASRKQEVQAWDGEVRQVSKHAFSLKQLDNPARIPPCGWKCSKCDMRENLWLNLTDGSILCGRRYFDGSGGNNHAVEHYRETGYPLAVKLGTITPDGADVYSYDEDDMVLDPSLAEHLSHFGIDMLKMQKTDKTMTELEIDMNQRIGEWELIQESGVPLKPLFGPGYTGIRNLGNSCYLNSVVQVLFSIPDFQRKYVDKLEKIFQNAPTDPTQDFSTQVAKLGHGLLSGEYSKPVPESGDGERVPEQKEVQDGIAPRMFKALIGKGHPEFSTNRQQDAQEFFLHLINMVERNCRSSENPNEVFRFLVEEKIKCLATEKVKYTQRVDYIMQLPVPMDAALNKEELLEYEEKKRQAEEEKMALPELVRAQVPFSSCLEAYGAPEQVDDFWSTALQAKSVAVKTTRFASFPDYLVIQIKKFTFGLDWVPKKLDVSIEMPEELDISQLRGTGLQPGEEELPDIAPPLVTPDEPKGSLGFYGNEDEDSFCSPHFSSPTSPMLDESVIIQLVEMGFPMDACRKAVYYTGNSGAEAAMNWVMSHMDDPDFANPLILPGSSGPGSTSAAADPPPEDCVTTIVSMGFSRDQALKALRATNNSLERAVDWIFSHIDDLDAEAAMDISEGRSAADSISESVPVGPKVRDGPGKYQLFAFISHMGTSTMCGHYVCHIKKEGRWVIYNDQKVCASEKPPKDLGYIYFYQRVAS
Procedure, shortened: as §1

[6] = biological target: USP54 (UniProt Q70EL1)
Procedure, shortened: as §1

[7] = biological target: USP7 (UniProt Q93009)
Procedure, shortened: as §1

[8] = biological target: T5, USP8 (UniProt P40818)
T5 sequence (whole entry): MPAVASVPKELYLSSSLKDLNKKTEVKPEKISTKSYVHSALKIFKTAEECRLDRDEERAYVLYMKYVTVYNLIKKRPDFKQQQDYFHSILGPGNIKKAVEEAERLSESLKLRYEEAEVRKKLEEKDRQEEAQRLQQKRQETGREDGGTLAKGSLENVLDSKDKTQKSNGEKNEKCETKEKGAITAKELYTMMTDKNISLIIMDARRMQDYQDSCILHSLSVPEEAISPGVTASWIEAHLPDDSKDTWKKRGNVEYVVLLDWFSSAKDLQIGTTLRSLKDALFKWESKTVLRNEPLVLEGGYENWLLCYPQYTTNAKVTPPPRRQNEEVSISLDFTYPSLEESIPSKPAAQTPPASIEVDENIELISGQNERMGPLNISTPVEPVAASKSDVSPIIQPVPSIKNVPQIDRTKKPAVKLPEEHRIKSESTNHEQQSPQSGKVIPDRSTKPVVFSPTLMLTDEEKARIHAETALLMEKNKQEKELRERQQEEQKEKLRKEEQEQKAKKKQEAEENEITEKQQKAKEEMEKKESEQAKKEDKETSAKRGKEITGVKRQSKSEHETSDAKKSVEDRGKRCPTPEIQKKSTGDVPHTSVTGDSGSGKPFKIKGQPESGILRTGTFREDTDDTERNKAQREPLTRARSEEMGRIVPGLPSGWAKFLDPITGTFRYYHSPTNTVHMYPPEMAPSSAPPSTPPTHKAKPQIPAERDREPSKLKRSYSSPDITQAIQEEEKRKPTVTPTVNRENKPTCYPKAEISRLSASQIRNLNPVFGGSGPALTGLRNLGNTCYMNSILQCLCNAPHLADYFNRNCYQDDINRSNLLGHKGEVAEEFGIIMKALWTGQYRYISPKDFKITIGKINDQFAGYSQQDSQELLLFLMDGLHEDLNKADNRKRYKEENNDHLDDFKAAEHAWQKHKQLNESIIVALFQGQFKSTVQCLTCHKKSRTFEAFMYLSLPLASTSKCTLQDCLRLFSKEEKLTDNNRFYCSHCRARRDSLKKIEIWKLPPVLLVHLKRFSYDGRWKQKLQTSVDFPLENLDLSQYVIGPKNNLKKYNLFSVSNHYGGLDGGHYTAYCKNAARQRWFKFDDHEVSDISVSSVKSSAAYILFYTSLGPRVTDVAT
Procedure, shortened: as §1

[9] = biological target: USP9X (UniProt Q93008)
Procedure, shortened: as §1

[10] = biological target: UniProt O00487
Procedure, shortened: as §1

Measured: log2 ratio of Biotin-Ahx-Ub-VS probe labelling

Sequence of USP46 (P62068 whole entry): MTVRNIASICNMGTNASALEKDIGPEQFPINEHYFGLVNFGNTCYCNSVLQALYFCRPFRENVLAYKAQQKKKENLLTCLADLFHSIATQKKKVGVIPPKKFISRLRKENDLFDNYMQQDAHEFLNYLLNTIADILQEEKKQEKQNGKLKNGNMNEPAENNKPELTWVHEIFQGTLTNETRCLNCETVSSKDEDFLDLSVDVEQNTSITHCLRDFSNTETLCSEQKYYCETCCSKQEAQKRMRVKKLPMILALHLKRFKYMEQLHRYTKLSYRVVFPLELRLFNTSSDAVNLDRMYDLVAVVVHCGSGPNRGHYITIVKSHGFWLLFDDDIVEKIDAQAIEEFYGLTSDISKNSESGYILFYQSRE
Sequence of UniProt O00487 (O00487 whole entry): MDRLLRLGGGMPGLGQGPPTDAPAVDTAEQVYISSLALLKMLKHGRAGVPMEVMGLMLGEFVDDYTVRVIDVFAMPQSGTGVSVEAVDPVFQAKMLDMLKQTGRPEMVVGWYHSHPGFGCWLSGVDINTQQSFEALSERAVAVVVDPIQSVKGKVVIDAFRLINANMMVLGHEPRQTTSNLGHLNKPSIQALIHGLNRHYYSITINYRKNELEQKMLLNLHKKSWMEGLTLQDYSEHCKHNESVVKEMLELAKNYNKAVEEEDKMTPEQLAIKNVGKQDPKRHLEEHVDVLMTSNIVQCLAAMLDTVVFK
Sequence of USP9X (Q93008 whole entry): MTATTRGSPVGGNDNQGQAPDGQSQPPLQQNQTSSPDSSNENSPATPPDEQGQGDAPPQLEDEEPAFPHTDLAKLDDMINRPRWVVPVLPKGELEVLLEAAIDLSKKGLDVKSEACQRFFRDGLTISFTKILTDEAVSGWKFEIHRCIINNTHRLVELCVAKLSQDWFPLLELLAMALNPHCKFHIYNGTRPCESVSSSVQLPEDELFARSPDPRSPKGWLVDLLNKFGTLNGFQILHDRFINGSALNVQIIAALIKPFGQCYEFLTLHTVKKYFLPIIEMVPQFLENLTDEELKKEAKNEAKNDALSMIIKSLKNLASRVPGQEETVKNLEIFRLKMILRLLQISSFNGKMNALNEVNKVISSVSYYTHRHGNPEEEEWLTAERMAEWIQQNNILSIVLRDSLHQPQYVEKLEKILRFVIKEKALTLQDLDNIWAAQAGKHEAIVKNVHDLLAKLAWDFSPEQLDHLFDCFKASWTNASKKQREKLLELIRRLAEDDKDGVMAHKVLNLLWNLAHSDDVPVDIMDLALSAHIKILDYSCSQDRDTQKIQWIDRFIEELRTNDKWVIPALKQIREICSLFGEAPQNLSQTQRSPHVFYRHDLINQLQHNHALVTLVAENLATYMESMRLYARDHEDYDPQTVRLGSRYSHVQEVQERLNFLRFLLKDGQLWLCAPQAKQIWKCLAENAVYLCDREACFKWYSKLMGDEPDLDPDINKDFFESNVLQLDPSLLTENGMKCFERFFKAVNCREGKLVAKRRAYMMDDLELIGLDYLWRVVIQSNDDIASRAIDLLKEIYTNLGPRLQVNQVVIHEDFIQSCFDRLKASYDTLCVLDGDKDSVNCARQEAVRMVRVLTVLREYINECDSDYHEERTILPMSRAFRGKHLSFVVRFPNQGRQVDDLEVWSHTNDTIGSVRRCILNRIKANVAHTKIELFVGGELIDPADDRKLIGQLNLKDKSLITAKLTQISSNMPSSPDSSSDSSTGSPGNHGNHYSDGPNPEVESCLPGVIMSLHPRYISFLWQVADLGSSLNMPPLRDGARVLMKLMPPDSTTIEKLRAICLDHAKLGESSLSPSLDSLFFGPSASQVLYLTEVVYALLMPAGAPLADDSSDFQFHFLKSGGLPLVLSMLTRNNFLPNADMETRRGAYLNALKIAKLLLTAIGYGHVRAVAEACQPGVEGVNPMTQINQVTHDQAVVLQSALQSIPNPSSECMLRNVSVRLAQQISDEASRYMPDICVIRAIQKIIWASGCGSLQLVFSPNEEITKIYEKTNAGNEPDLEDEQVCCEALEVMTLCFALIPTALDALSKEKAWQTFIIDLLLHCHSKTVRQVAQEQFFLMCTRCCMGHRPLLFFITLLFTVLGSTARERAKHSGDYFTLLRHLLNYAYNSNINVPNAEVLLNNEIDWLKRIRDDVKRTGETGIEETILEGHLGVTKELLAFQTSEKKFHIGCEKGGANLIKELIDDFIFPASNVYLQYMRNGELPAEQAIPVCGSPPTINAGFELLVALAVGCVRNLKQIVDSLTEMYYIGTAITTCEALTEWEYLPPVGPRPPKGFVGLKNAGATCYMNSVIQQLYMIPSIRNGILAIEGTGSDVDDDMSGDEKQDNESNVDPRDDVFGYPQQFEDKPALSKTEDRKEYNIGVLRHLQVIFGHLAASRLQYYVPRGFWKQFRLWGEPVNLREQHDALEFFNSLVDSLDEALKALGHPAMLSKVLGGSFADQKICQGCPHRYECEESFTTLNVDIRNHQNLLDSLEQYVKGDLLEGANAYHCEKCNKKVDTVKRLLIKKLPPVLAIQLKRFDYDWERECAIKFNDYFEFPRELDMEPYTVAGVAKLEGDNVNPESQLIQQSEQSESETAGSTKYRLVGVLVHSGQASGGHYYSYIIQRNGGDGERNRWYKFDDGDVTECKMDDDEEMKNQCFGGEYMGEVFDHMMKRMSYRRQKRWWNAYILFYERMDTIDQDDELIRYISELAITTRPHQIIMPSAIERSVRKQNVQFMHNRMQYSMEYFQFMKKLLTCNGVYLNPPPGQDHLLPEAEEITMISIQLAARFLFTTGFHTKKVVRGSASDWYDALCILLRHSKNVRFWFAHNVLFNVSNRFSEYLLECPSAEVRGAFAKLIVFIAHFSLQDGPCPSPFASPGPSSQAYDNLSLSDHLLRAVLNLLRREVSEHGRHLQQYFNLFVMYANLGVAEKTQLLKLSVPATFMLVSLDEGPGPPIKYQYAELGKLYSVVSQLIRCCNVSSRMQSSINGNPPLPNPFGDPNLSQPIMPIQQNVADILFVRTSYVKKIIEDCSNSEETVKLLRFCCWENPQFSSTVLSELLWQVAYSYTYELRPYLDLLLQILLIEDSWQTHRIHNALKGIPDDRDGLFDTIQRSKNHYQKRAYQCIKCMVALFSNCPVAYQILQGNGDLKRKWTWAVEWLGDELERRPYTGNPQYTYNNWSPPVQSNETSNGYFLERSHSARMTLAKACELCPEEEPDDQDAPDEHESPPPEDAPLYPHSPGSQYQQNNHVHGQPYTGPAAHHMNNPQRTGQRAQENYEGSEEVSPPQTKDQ
Sequence of USP7 (Q93009 whole entry, looked up): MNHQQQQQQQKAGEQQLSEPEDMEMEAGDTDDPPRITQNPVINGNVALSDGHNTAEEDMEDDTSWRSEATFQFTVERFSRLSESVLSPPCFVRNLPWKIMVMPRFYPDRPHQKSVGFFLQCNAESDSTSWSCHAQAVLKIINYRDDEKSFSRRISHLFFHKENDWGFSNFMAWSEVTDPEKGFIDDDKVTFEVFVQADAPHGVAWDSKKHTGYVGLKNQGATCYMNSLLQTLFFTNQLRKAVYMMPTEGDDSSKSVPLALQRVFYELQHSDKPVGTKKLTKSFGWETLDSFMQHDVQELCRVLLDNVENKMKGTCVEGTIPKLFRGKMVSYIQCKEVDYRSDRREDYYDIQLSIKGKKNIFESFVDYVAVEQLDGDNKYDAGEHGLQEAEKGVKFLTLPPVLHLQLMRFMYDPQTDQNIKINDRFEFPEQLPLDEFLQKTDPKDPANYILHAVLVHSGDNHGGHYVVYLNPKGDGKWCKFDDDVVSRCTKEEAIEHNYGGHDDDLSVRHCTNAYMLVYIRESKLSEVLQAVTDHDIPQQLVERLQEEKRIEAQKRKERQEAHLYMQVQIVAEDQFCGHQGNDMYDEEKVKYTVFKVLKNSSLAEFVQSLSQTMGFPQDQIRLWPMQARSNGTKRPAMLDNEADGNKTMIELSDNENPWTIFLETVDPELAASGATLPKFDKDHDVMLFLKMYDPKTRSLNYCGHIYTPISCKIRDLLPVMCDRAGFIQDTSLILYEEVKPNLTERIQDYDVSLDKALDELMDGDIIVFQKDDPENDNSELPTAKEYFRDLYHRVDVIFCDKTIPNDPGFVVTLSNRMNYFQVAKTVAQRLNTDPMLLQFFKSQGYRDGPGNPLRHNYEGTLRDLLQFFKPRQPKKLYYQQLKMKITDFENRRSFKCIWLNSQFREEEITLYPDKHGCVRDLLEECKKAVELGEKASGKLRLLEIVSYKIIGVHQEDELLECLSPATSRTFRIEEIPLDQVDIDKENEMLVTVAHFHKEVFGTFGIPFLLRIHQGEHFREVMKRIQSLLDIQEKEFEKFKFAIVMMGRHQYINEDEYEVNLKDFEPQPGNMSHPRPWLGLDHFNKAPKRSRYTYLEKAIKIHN

O=C(CCl)N1CCC(C(=O)N2CCCC2)CC1
inactive: [1] -0.161 | [2] 0.0393 | [3] -0.0567 | [4] 0.126 | [5] -0.266 | [6] -0.159 | [7] -0.543 | [8] -0.0342 | [9] -0.0236 | [10] -0.108
